Bioassay records (PubChem BioAssay)
GALC G270D act: galactocerebrosidase G270D activity enhancement, cell-based. P54803. 145M-Twi-hGALC-G270D cells (Twitcher mouse brain line with human GALC G270D), HMU-beta-Gal fluorescence, 48 h. Potency, µM (doses to about 57.5 µM), most hits filed as activators. 45,000 compounds, 0.1% hits. AID 1159614; note: potency is the fitted concentration of half-maximal effect; 0% is about no effect; nearly all actives have a fitted effect of over 65% in size
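Live 145M-Twi cells (Twitcher mouse brain-derived, GALC-null) stably expressing human GALC-G270D, with a wild-type GALC line, were compound-treated. Residual GALC activity was then read as fluorescence from 0.1 mM final HMU-β-gal at pH 5.2; higher signal means activation.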
B2AR arrestin ag: ADRB2 beta-arrestin recruitment. HTLA Tango cells, beta-arrestin recruitment, luciferase luminescence, 18 h. P07550. Potency, µM (titrated, usually from 46.1 µM), actives largely listed as activators. 44,000 tested, under 10 active. AID 1347077;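 note: potency is the fitted concentration of half-maximal effect; 0% = DMSO and full agonism = EC100 isoproterenol or metaproterenol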
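Tango cells expressing recombinant beta2-AR and beta-arrestin were treated with compounds (up to 46 microM titration) in DMEM with 1% FBS for 18 hr at 37 degrees C. Beta-arrestin recruitment drove tTA-dependent luciferase, read by luminescence; curves were fitted and classed.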
PTAP-TSG101 blk: TSG101-PTAP interaction inhibition, HIV-1 budding. Potency, µM (highest dose often 115 µM), usual class: inhibitors. 44,000 tested, under 10 active. AID 1347069. Q99816. Fluorescence polarization, FITC-PTAP peptide/Tsg101, 20 min; note: potency is the fitted concentration of half-maximal effect; 0% is about no effect
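Fluorescence polarization: Tsg101 binding domain (10 uM final) in 10 mM HEPES pH 7.5, 0.15 M NaCl, 0.01% Tween 20, 3 mM EDTA, 0.1 mM TCEP; compounds pinned; FITC-PTAP peptide 50 nM final; 20 min, r.t.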
GPR32 ag: activates human resolvin D1 receptor GPR32; O75388; CHO-K1 GPR32 beta-arrestin PathHunter luminescence, 90 min; zero percent set by DMSO-only wells; activation, % at 76.9 µM; 48,000 compounds, 2.5% hits; AID 1346428;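 active = activation of at least 60% and not above a set upper limit, about 1 call in 100 departs from these limits; inconclusive = activation of 40% to 60%, or above that upper limit; inactive = activation under 40%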; note: 0% is about no effect
Target sequence (O75388 whole entry, looked up): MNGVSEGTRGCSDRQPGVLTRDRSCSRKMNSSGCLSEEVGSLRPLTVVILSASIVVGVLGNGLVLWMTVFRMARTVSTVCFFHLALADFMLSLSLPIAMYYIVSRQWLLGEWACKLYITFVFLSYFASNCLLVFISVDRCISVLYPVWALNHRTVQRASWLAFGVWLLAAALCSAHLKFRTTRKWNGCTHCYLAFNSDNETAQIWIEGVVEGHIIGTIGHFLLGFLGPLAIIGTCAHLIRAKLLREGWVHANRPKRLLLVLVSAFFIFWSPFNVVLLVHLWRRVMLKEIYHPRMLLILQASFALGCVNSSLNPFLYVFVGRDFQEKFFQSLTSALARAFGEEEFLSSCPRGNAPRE
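Engineered CHO-K1 line co-expressing GPR32-ProLink and EA-beta-arrestin. Compound treatment lasted 90 min at 37 °C. Luminescence was recorded after 1 h with substrate at ambient temperature, relative to DMSO basal wells.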
Active calls of the source: *; i = inactive; ? = inconclusive; · = no result shown; ! = not confirmed by another sample. Most compounds without a hit are left out; they make up all but 2.9% or so of the library. Unless noted, calls come from the whole dose curve; as a rule, active = well fitted curve in the direction sought with a large enough effect; inconclusive = small, poorly fitted or top-dose-only effect, or another doubt; inactive = no such curve, though single readings can be large; an effect the other way counts as inactive or inconclusive.

SMILES | GALC G270D act | B2AR arrestin ag | PTAP-TSG101 blk | GPR32 ag
Cc1ccc(CN2C(=O)C(O)(c3c[nH]c4ccccc34)c3cc(Cl)ccc32)cc1 (centres undefined) | i | i | i | 87.0*
COc1ccc(-c2nnc(SCC(=O)Nc3cccc(C)c3)s2)cc1 | i | i | i | 4.0
COc1ccc(-c2noc(CSc3nc4ccccc4[nH]3)n2)cc1OC | i | i | i | 67.0*
CNC(=O)c1cc(Oc2ccc(NC(=O)Nc3ccc(Cl)c(C(F)(F)F)c3)cc2)ccn1 | i | · | · | 92.0*
CCn1c(=O)cc(OCC(=O)NCc2ccccc2Cl)c2ccccc21 | i | i | i | 71.5*
CCN(CCCNC(=O)CSc1cc(=O)n(CC)c2ccccc12)c1ccccc1 | i | i | i | 116.8*
COc1ccc(OCC(=O)Nc2nc(-c3ccc(Br)cc3)ns2)cc1 | i | i | i | 27.6
COc1cc(N)c(Cl)cc1C(=O)OCCN1CCCCC1 | · | · | · | -4.2
COc1ccc(C(=O)N2CCC(c3nc4ccccc4s3)CC2)cc1Cl | i | i | i | 75.5*
COc1ccc(-c2noc(CNC(=O)c3ccc(OC)cc3OC)n2)cc1 | i | i | i | -5.4
COc1ccc(NC(=O)CSc2nc(-c3ccco3)cc(C(F)(F)F)n2)cc1 | i | i | i | 94.6*
Cc1ccc(Cl)c(Nc2ccccc2C(=O)O)c1Cl | i | · | · | 103.0*!
Cc1c(-c2ccc(Cl)cc2)c(=O)oc2c(CN3CCOCC3)c(O)ccc12 | i | i | i | -1.3
Oc1cccc(C(Nc2ccccn2)c2ccc3cccnc3c2O)c1Cl (centres undefined) | · | ? | i | 81.0*
Cc1ccc2occ(CC(=O)Nc3nnc(C(C)C)s3)c2c1 | i | i | i | -1.3
Cc1ccc(CN2CCCn3nc(C(=O)NCCc4ccc(Cl)cc4)cc3C2=O)cc1 | i | i | i | 115.2*
COc1ccc(-c2ccc(CCC(=O)O)n2-c2ccc(Cl)cc2C)cc1 | i | i | i | -5.5
COc1ccc(CCNC(=O)CSc2cn(CCNC(=O)c3cccc(C(F)(F)F)c3)c3ccccc23)cc1OC | i | i | i | 104.0*
CCC(CC)C(=O)Nc1cc(-c2ccccc2F)nn1-c1ccccc1 | i | i | i | -18.1
O[C@@H](CNC[C@H](O)[C@H]1CCc2cc(F)ccc2O1)[C@@H]1CCc2cc(F)ccc2O1 | i | · | · | 62.4*
O=C(NCCc1ccccc1)c1ccc2c(c1)N(Cc1ccc(F)cc1Cl)C(=O)CS2 | i | i | i | 107.8*
COc1cccc(-c2noc(COc3ccc(C(C)(C)C)cc3)n2)c1 | ? | i | i | -5.7
CCn1c(CN2CCCCC2)nc2cc(NC(=O)c3ccc([N+](=O)[O-])cc3)ccc21 | i | i | i | 70.5*
COc1ccc2[nH]cc(CCNC(=O)Nc3cccc(F)c3)c2c1 | i | i | i | 93.2*
CCN1CCN(C(=O)Cn2ncc3c4ccccc4n(Cc4c(C)cc(C)cc4C)c3c2=O)CC1 | i | i | i | -16.8
SMILES | GALC G270D act | B2AR arrestin ag | PTAP-TSG101 blk | GPR32 ag
CCCc1ccc(OCC(=O)N2CCN(C(=O)COc3ccc(CCC)cc3OC)CC2)c(OC)c1 | i | · | · | -5.2
CCCOc1ccc(C(=O)N2CCC(c3nc4ccccc4s3)CC2)cc1 | i | i | i | -0.3
COc1ccccc1-c1nc(CNC(=O)Nc2ccccc2)c(C)o1 | i | i | i | 23.0
O=C(Nc1cccc(Cl)c1)c1cc(-c2ccc3c(c2)OCCO3)on1 | i | i | i | 22.8
O=C(CCNS(=O)(=O)c1ccc2c(c1)CCN2C(=O)C1CC1)Nc1ccc(F)cc1F | i | i | i | 84.6*
CCC(=O)Nc1ccc2nc(SCc3ccc(C)cc3)sc2c1 | i | i | i | 86.3*
Cc1c(Cl)cccc1Nc1ccccc1C(=O)O | i | · | · | ?
COc1ccccc1/C=C/c1nc(C#N)c(N2CCN(C)CC2)o1 | 28.2µM* | i | i | -8.2
